This is a sample that favours compounds with a hit; in the whole collection about 4.7% have one here.
D1 antag – human D1 dopamine receptor antagonism; P21728; HEK293 TREx D1 cells, calcium flux, dopamine EC80; stronger effect = lower value; activity change, negative = inhibition, % at 10 µM; actives 3.2% (n = 360,000); AID 504652; in the data active = activity change below about -30%; also: % is scaled to controls: 0 for no effect and ±100 for the full control effect
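Tetracycline-induced HEK293 Trex D1 cells, force-coupled to calcium, dye-loaded; compounds added and read 180 s, then EC80 dopamine added and calcium flux tracked kinetically another 180 s.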
D1 PAM – enhances dopamine response at the human D1 receptor; P21728; HEK293 TREx D1 cells, calcium flux, dopamine EC20 potentiation; potentiation, % at 10 µM; actives 0.036% (n = 360,000); in the data active = potentiation above about 30%; also: 0% is about no effect
TRHR agonist – TRH receptor (human) agonism; P34981; TRHR cells, calcium flux fluo-8, FDSS agonist mode; activation, % at 2 µM; actives 0.18% (n = 360,000); also: 0% is about no effect
Target sequence (P34981 whole entry, looked up): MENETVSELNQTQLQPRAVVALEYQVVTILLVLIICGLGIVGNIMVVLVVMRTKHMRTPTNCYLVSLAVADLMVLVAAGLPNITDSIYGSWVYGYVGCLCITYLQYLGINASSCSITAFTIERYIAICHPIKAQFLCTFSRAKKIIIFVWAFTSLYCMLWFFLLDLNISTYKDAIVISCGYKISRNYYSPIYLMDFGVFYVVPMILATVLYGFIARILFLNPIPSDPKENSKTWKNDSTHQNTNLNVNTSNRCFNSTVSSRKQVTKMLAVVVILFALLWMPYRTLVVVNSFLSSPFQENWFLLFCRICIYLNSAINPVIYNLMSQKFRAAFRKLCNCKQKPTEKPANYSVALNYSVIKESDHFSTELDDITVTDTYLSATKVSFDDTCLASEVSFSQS
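TRHR-expressing cells loaded with fluo-8 calcium dye; 23 nL library compound pin-transferred, kinetic FDSS fluorescence (Ex 480/Em 530) recorded about 180 s for agonist-induced calcium release, before a 10 nM TRH EC20 addition for potentiator mode.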
D1 ag – human D1 receptor agonism | P21728 | HEK293 T-REx D1 cells, calcium flux, agonist mode | activation, % at 2 µM | actives 1% (n = 360,000) | AID 504660; also: 0% is about no effect
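Tetracycline-induced HEK293 TREx D1 cells, force-coupled to calcium signalling, were dye-loaded with a no-wash calcium kit. Compound was pin-added after a 10 s baseline. Fluorescence was read kinetically at 1 cycle/s for 180 s, with calcium rises flagged as agonism.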
TRHR PAM – allosteric enhancers of human TRH receptor; P34981; TRHR cells, fluo-8 calcium fluorescence, EC20 TRH enhancement; enhancement, % at 2 µM; actives 0.66% (n = 360,000); AID 493056; in the data active = enhancement above about 30%; also: 0% is about no effect
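Enhancer read-out: after compound pinning and an initial kinetic agonist-mode read, an EC20 of TRH (10 nM final) was injected and fluo-8 calcium signal (Ex 480/Em 530) followed at 1 s/cycle for 100 cycles in TRHR-expressing cells.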
An asterisk follows results filed as active; nt = no result given; ! = not confirmed by another sample. Rule as the data show it, unless noted: active = activation above about 30%; inactive = the rest.

SMILES	D1 antag	D1 PAM	TRHR agonist	D1 ag	TRHR PAM
O=C(CNC(=O)c1ccccc1)OC(C(=O)Nc1ccc2c(c1)OCO2)c1ccccc1 (stereo unspecified)	-1	4	-1	1	-1
O=C(Cn1cnc2onc(-c3ccc(F)cc3)c2c1=O)Nc1cccc(C(F)(F)F)c1	-19	-1	-1	16	21
O=C(CCCOc1ccc(Cl)cc1)NC1CCCCC1	4	-6	-1	-1	-12
COC(=O)c1cc2sc(Cl)cc2n1CC(=O)Nc1cc(C)cc(C)c1	5	0	0	2	-9
C=CCn1c(=O)[nH]c2nc3cc(N=CN(C)C)c(C)cc3nc2c1=O	-3	2	43*	57*	-2
Cc1[nH]nc(Nc2ccc(Br)cc2)c1[N+](=O)[O-]	-36*	-10	0	10	-8
Cc1cccc(C)c1NC(=O)C(NC=O)c1ccc(N(C)C)cc1 (stereo unspecified)	-8	-3	0	2	-2
COc1ccc(-c2nc(C#N)c(NCc3ccccc3Cl)o2)cc1	-6	-5	1	2	9
CC(C)CCNC(=O)Nc1ccc2c(c1)N(C)C(=O)c1ccccc1S2	7	-1	-1	-2	0
CC(C)(C)c1ccc(C(=O)Nc2ccc(Cl)cc2)cc1	6	3	1	3	20
Cc1cc(C)c(-c2cc(C(=O)Nc3cc(C)ccc3C)[nH]n2)c(O)c1	-23	0	0	4	33*
COc1ccc(CNC(=O)C(C(C)C)N2Cc3ccccc3C2=O)cc1 (stereo unspecified)	-10	1	0	9	-5
Cc1ccccc1OCc1ccc(-c2nc(C#N)c(N3CCN(c4cccc(Cl)c4)CC3)o2)o1	-9	-1	0	3	-3
O=C(Cc1cccc(C(F)(F)F)c1)Nc1cccc(S(=O)(=O)N2CCCC2)c1	-41*	-10	-1	11	-5
CC1CCN(C(=O)Cn2c(=O)oc3cc(S(=O)(=O)N4CCCCC4)ccc32)CC1	-10	48*!	0	2	0
CCc1ccc2oc(C(=O)Nc3cc(Cl)ccc3OC)cc(=O)c2c1	-48*	-1	0	1	7
O=C(COC(=O)c1cc2c(s1)CCCC2)Nc1ccc(Cl)cn1	5	-5	-1	3	-2
O=C(Nc1ccc(S(=O)(=O)NCc2ccccc2)cc1)c1ccccc1[N+](=O)[O-]	-72*	-7	2	16	1
O=C(NCc1ccon1)C1CCC(=O)N(Cc2cccc(C(F)(F)F)c2)C1 (stereo unspecified)	7	-7	2	0	2
Cc1ccc(-c2nnc(Nc3ccc4c(c3)OCO4)c3ccccc23)cc1S(=O)(=O)NC(C)C	-6	-4	1	2	8
COCC1CCN(C(=O)C2CCC(=O)N(CCc3cccc(F)c3)C2)CC1 (stereo unspecified)	-3	-3	1	3	11
CCOc1ccc(NC(=O)CC2C(=O)N(c3ccc(Cl)cc3)C(=O)N2Cc2cccs2)cc1 (stereo unspecified)	-74*	-3	0	1	4
C=CCNC(=O)COC(=O)c1ccc(Sc2nncn2C)c([N+](=O)[O-])c1	-32*	2	0	0	5
Cc1c(C(=O)N2CCC(C)CC2)c(S(=O)(=O)Nc2ccc(OC(F)(F)F)cc2)c(C)n1C	0	1	0	-2	-2
O=c1cc(-c2ccccc2)nc2n1Cc1ccccc1-2	-5	-1	1	1	31*
SMILES	D1 antag	D1 PAM	TRHR agonist	D1 ag	TRHR PAM
Cc1c(C(C)C)c(=O)n(-c2ccc(S(=O)(=O)NC3CCCCC3)cc2)n1C	-52*	-4	0	4	-20
COc1cc2c(=O)n(CCC(=O)NCC3CCCO3)c(=O)n(CC(=O)c3ccc(Cl)cc3)c2cc1OC (stereo unspecified)	-30*	-7	0	0	1
O=C1c2oc3ccccc3c(=O)c2C(c2ccc(Br)cc2)N1c1ccccn1 (stereo unspecified)	0	2	1	1	-10
O=C(NC(=S)Nc1ccc(Br)cc1)C1CCC1	12	-4	0	1	7
CCOC(=O)c1c(C)[nH]c(C)c1C(=O)COC(=O)c1ccc(Cl)c(S(=O)(=O)NCc2ccccc2)c1	-8	-6	0	3	5
COc1ccc(CCNc2ncnc3c2oc2ccccc23)cc1OC	-69*	-15	-1	13	-23
O=C(NCc1ccccc1)C1CCCN1S(=O)(=O)c1ccc(F)cc1 (stereo unspecified)	5	-1	-2	0	0
Cn1c(=O)c2c(nc(SCC(=O)NCc3ccc4c(c3)OCO4)n2Cc2ccc(F)cc2)n(C)c1=O	-37*	-22	0	0	-7
COc1cccc(CNC(=O)c2ccc3nc(CCc4ccccc4)oc3c2)c1OC	-32*	-2	0	48*	0
COc1ccc(-c2[nH]c(-c3ccc(O)cc3)nc2-c2ccccc2)cc1	24	-2	-2	6	2
Cc1ccc(C(=O)N2N=C(CC(C)C)CC2(O)C(F)(F)F)o1 (stereo unspecified)	-16	-3	0	2	2
CC(C)c1ccc(S(=O)(=O)N2CCN(CCC(=O)Nc3ccc(N(C)C)cc3)CC2)cc1	-81*	-2	-1	0	18
CSc1ccc(COC(=O)c2cc([N+](=O)[O-])ccc2N2CCOCC2)cc1	-22	-7	1	9	4
COc1ccc(CNc2nc3ccccc3n2CCN2CCCCC2)cc1	nt	-4	0	5	-3
Cc1ccc(Nc2c(-c3c[nH]c4ccccc34)nc3ccccn23)cc1	5	-1	0	4	4
Fc1ccccc1N1CCN(CCCc2ccccc2)CC1	-63*	-9	0	3	-2
O=C(Nc1ccc(Cl)cc1)Nc1ccc(S(=O)(=O)Nc2ncccn2)cc1	-60*	3	0	3	0
CCc1nnc(SCC(=O)N(C)c2ccccc2)c2cc3sccc3n12	0	-4	-1	1	-2
CC(=O)c1ccc(NC(=O)CCNS(=O)(=O)c2ccccc2F)cc1	1	1	0	5	-3
O=S(=O)(Nc1ccc2c(c1)OCO2)c1cccc(Br)c1	-34*	-1	-1	0	0
